PubChem BioAssay AID588342 (National Center for Advancing Translational Sciences (NCATS), 2011)
Screen size: about 360,000 compounds; about 25,000 (6.9%) were called active. About 9% were inconclusive and are not listed. Calls follow the shape of the dose curve; as a rule, active = well fitted inhibition curve with a large enough effect; inconclusive = small, poorly fitted or top-dose-only effect; inactive = flat fitted curve, though single readings scatter. Many of the other results were omitted from the sample, so actives are more common in it than they were.

Biological target: Luciferin 4-monooxygenase (Photinus pyralis) (UniProt P08659)
Sequence (P08659 whole entry, looked up): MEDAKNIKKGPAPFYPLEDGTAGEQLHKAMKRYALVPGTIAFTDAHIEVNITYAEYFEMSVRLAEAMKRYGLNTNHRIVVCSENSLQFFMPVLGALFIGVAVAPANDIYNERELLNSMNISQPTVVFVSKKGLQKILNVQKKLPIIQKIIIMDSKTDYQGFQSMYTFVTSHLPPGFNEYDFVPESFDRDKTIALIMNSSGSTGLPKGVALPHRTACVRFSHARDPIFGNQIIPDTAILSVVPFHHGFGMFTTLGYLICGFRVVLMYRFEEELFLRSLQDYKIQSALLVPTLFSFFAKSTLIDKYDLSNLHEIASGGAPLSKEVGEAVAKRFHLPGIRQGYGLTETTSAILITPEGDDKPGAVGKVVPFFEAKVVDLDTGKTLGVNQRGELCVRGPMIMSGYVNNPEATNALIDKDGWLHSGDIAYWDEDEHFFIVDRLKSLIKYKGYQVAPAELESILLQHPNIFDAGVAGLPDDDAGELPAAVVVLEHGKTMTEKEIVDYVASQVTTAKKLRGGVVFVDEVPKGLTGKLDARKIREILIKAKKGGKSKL
Test: qHTS profiling assay for firefly luciferase inhibitor/activator using purifed enzyme and Km concentrations of substrates (counterscreen for miR-21 project); also: nearly all actives have a fitted effect of over 55% in size;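 as to activity change, negative = inhibition: plate controls were vehicle for no effect and reference inhibitor for full effect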
Details: purified FLuc, luminescence inhibition; series mostly up to 57.5 µM; activity change, negative = inhibition: at the top concentration
Outline: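 Purified P. pyralis luciferase, 10 nM final, with Km-level 10 uM D-luciferin and 10 uM ATP in 50 mM Tris acetate pH 7.5, 10 mM Mg acetate, 0.01% Tween-20, 0.05% BSA; 6-point qHTS titration about 60 µM downward; luminescence read.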
Potency is read from the fitted curve at half-maximal effect.

Row | SMILES | activity change, negative = inhibition | Potency
1 | CN(C)S(=O)(=O)c1ccc(C(=O)N(Cc2cccnc2)c2nc3c(F)cc(F)cc3s2)cc1 | -2.45% (inactive) | –
2 | Cc1ccc(F)cc1NC(=O)CSCc1c(C)noc1C | 3.3% (inactive) | –
3 | NS(=O)(=O)c1ccc(CCNC(=O)CCCCCn2c(=O)[nH]c3ccccc3c2=O)cc1 | -7.29% (inactive) | –
4 | CCc1ccc2oc(-c3ccc(C)c(NC(=O)/C=C/c4ccco4)c3)nc2c1 | – | 3.01 µM (active)
5 | CCCCNC(=O)c1ccc2c(c1)NC(=O)C(C(C)C)N2 (stereo unspecified) | -6.51% (inactive) | –
6 | COc1cc(OC)cc(C(=O)Nc2c(C(=O)Nc3ccc(F)cc3)oc3ccccc23)c1 | – | 2.69 µM (active)
7 | Cc1ccc(-c2cnc(C3CC3)o2)cc1S(=O)(=O)Nc1cccc(C)c1C | 3.16% (inactive) | –
8 | Cc1nc(-c2ccc(NC(=O)c3cccs3)cc2)cs1 | – | 0.426 µM (active)
9 | COc1ccc(Cn2ccnc2SCC(=O)Nc2ccc3c(c2)OCO3)cc1 | -1.75% (inactive) | –
10 | COC(=O)CSc1nnc(-c2cccnc2)o1 | 4.39% (inactive) | –
11 | O=C(NCCCO)C(=O)Nc1c2c(nn1-c1ccccc1)CSC2 | -8.71% (inactive) | –
12 | COc1ccccc1CNC(=O)COC(=O)CNS(=O)(=O)c1ccc(NC(C)=O)cc1 | -0.864% (inactive) | –
13 | Cc1cc(C)c([N+](=O)[O-])cc1-c1ccc(/C=N/NC(=O)c2nonc2N)o1 | -5.62% (inactive) | –
14 | CC(=O)c1c(C)[nH]c(C(=O)OCC(=O)Nc2c(C)n(C)n(-c3ccccc3)c2=O)c1C | -0.915% (inactive) | –
15 | Cc1cc2nc(C)n(CCCNC(=O)Nc3ccccc3)c2cc1C | 1.77% (inactive) | –
16 | CC(=O)c1cccc(S(=O)(=O)N2CCC(n3nnc4cc(F)ccc43)CC2)c1 | 1.11% (inactive) | –
17 | O=C(O)C1CCN(C(=O)OCc2ccccc2)CC1 | – | 10.7 µM (active)
18 | O=C(COc1ccccc1O)NC1CCCC1 | -1.18% (inactive) | –
19 | Cc1nc(Nc2ccc3c(c2)OCCO3)c2nnn(Cc3ccccc3Cl)c2n1 | – | 26.9 µM (active)
20 | CSc1ncccc1C(=O)NC1CCCCCC1 | -1.16% (inactive) | –
21 | COc1ccc(Cl)cc1NC(=O)CSc1nc(-c2cccs2)cc(C(F)(F)F)n1 | -4.96% (inactive) | –
22 | COc1ccccc1NC(=O)C1=C(C)Nc2ncnn2C1c1sccc1C (stereo unspecified) | 2.3% (inactive) | –
23 | CCc1ccc2ncc3c(-c4ccc(C)cc4)nn(CC(=O)NCc4ccccc4)c3c2c1 | 2.49% (inactive) | –
24 | O=C(/C=C/c1ccco1)Nc1ccc(Oc2ccccc2)cc1 | – | 6.01 µM (active)
25 | CCOC(=O)c1sc(N)c(C#N)c1COC(=O)C1=COCCO1 | -1.27% (inactive) | –
26 | C1=C(CCNc2ncnc3c2cnn3-c2ccccc2)CCCC1 | – | 3.38 µM (active)

Row | SMILES | activity change, negative = inhibition | Potency
27 | Nc1nnn(CC(=O)N/N=C/c2ccccc2)n1 | -1.5% (inactive) | –
28 | Cc1ccsc1/C=N/Nc1ccc(Cl)nn1 | -19.8% (inactive) | –
29 | CCCCN(CC)CCNC(=O)CCNC(=O)Cn1ccc2ccccc2c1=O | -0.654% (inactive) | –
30 | CN1CCN(C2(CNC(=O)COc3ccc(C(C)(C)C)cc3)CCCCC2)CC1 | -0.665% (inactive) | –
31 | Cc1ccc2cc3cc(C(=O)N4CCCCCC4)oc3nc2c1 | – | 2.69 µM (active)
32 | O=C(CCc1ccccc1)Nc1ncc([N+](=O)[O-])s1 | – | 15.1 µM (active)
33 | Cc1ccc2[nH]c(=O)c(CN(CC3COCCO3)C(=O)Nc3ccccc3C)cc2c1 (stereo unspecified) | -2.57% (inactive) | –
34 | CCOC(=O)c1ccc(-c2ccc(/C=C(\C#N)C(=O)Nc3ccc(OCC)cc3)o2)cc1 | 1.93% (inactive) | –
35 | O=C(Cc1cccs1)N(CC1CCCO1)C1(C(=O)NC2CCCCC2)CCCCC1 (stereo unspecified) | -2.36% (inactive) | –
36 | Cc1ccc(-c2csc(NC3OC(=O)c4ccccc43)n2)cc1 (stereo unspecified) | -17.7% (inactive) | –
37 | COc1ccc(C(CC(=O)Nc2ccc(C)cc2)NC(=O)C(F)(F)F)cc1 (stereo unspecified) | -2.17% (inactive) | –
38 | CN(Cc1ccccc1)C(=O)c1cn(C)c2ccc(S(=O)(=O)N(C)C3CCCCC3)cc2c1=O | -2.07% (inactive) | –
39 | Cc1noc(C)c1COc1cccc(C(=O)Nc2cccnc2)c1 | -4.82% (inactive) | –
40 | Cc1ccc(C)c(N2CCN(C(=O)CCc3c(C)nc4c(c3C)c(=O)n(C)c(=O)n4C)CC2)c1 | 2.81% (inactive) | –
41 | COc1cc(C(=O)Nc2ncccc2C)ccc1OCC(=O)N1CCOCC1 | 3.05% (inactive) | –
42 | Cc1cc(OCC(=O)N(C)c2c(N)n(Cc3ccccc3)c(=O)[nH]c2=O)c(C(C)C)cc1Cl | 0.981% (inactive) | –
43 | N#Cc1c(-c2ccccc2)cc(-c2ccccc2)nc1SCC(=O)O | -9.04% (inactive) | –
44 | Cc1ccc(OCC(=O)Nc2ccc(OCc3cc(=O)n4c(C)csc4n3)cc2)cc1C | -0.234% (inactive) | –
45 | CC(=O)Nc1ccc(C(=O)/C=C/c2ccc[nH]2)cc1 | – | 8.49 µM (active)
46 | CC(C)c1ccc(/C=C/C(=O)NNC(=O)c2cccnc2)cc1 | – | 12 µM (active)
47 | O=c1cc(COc2cccc(C(F)(F)F)c2)nc2sc3c(n12)CCCC3 | 4.49% (inactive) | –
48 | CCOc1ccc(NC(=O)c2cn(C3CCCCC3)c(=O)c3c2c2ccccc2n3C)cc1 | 0.366% (inactive) | –
49 | COc1ccc(/C=N/NC(=O)c2ccc3c(c2)OCCO3)c(OC)c1 | – | 9.53 µM (active)
50 | Fc1ccc(-c2csc(-c3ccc(C4SCCS4)cc3)n2)cc1F | – | 10.7 µM (active)
51 | COC(=O)c1cn(CC(=O)NCc2cccs2)c2ccccc12 | -12.6% (inactive) | –
